# This is a sample that favours compounds with a hit; in the whole collection about 1.6% have one here.
# KCNQ2 pot = potentiators of rat KCNQ2 potassium channel | Potassium voltage-gated channel subfamily KQT member 2 (Rattus norvegicus), O88943 | CHO-K1 KCNQ2, FluxOR thallium flux fluorescence; hits give high values | B-score at 10 µM | 310,000 compounds, 0.54% hits;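 active means fluorescence ratio B-score at least 3 SD of library B-scores, with initial fluorescence B-score within 3 of them, cut at about 5.3 in these data; same plate scores as AID 2156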;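 further: B-score of peak minus minimum over baseline fluorescence ratio after K+ and Tl+ stimulus; positive B-score means potentiation of KCNQ2 with more thallium influx and brighter signal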
# Target sequence (O88943 whole entry, looked up): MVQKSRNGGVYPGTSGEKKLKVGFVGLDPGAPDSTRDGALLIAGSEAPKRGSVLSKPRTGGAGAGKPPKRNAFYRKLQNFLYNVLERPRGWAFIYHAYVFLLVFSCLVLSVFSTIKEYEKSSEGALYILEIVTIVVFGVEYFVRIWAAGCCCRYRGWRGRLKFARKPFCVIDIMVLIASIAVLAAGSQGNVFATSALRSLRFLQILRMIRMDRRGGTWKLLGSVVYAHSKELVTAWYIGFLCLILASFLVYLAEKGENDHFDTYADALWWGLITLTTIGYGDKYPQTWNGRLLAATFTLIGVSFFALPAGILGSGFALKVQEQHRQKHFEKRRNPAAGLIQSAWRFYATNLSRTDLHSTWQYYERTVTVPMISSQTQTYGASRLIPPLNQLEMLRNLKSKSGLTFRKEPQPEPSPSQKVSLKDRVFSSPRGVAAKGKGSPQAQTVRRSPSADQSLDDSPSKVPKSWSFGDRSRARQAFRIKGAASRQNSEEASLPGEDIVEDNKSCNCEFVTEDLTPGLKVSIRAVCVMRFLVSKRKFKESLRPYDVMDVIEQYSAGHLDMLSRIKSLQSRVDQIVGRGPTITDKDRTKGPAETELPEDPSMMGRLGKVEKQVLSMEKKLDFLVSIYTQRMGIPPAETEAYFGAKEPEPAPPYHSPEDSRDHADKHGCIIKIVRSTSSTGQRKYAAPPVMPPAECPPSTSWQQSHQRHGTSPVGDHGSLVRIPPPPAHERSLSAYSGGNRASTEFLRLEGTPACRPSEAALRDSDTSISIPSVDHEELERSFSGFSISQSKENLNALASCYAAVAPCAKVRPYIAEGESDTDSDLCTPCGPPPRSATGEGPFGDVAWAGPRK
# KCNQ2 block = rat KCNQ2 potassium channel inhibitors, primary screen, cell-based, CHO-K1, FluxOR thallium flux, B-score; Potassium voltage-gated channel subfamily KQT member 2 (Rattus norvegicus), O88943; 310,000 compounds, 1.1% hits; AID 2156, 2009; 20 min; hits give low values; B-score at 10 µM;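 active means fluorescence ratio B-score at most minus 3 library SDs, with starting brightness B-score within 2 library SDs, cut at about -5.5 in these data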
# * hit, by the source's call; i = inactive; . = no result given.
SMILES,KCNQ2 pot,KCNQ2 block
O=C(C/C=N/OCc1c(Cl)cccc1Cl)c1ccc(Cl)cc1,-7.4,-7.4*
C/C=C(\C)C(=O)NCCN1C2=NC[C@H](Cc3ccccc3)N2C[C@H]1Cc1ccc(O)cc1,0.1,i
O=C(COC(=O)C1=COCCO1)NCc1ccc(Cl)cc1,0.55,i
CN1CCN(c2ccc(Cl)cc2NC(=O)/C=C/c2cccc(F)c2)CC1,-6.5,-6.5*
O=C(NCc1ccccc1Cl)c1cnccc1C(F)(F)F,7.4*,i
CCOC(=O)c1ccc(CNC(=O)c2cc(COc3ccccc3SC)on2)o1,.,i
COc1ccc(C)cc1NC(=O)c1ccc2c(O)c(S(=O)(=O)c3ccccc3)c(=O)[nH]c2c1,.,i
Cc1nn(-c2ccccc2)c(N)c1-c1ccccc1,.,i
CCN(CC)CCNC(=O)C(Oc1ccccc1)Oc1ccccc1,0.8,i
CSc1ccc(C(=O)C2CCCN(C(=O)c3nonc3C)C2)cc1 (configuration not stated),0.02,i
COc1ccc(NC(=O)NNS(=O)(=O)c2ccc(OC)c(OC)c2)c(OC)c1,.,i
CCN(Cc1ccccc1)C(c1ccc(Cl)cc1)c1nnnn1C(C)(C)C (configuration not stated),.,i
CCCN(CC1CC1)C(=O)CSc1ncnc2sc(C)c(C)c12,-6.3,-6.3*
O=C(Cc1ccccc1)Nn1c(-c2ccccc2F)nc2ccccc2c1=O,9.4*,i
CC(=O)c1c(C)nc2ccc(Br)cc2c1-c1ccccc1,-7.8,-7.8*
COC(=O)c1c(-c2ccc(F)cc2)csc1NC(=O)C1CCCO1 (configuration not stated),0.46,i
CC(=O)N1CCC2(CC1)C/C(=N\NC(=S)Nc1ccc(C)cc1)c1cc(O)ccc1O2,.,i
COc1ccc(Cc2nc(C(=O)Nc3ccc(Cl)cc3)cs2)cc1,-5.8,-5.8*
CSCCC(NC(=O)COc1ccccc1)C(=O)OCC(=O)c1ccccc1 (configuration not stated),.,i
CN(C)c1ccc(C(=O)N2CCCC(N3CCN(Cc4ccc5c(c4)OCO5)CC3)C2)cc1 (configuration not stated),0.96,i
CC(=O)O[C@H]1C[C@@]2(C)[C@@H](C[C@@H](O)[C@H]3[C@@]4(C)CC[C@@H](O)[C@@H](C)[C@@H]4CC[C@@]32C)/C1=C(\CCC=C(C)C)C(=O)O,1.6,i
COc1ccc(CCNC(=O)CN2CCCc3ccccc32)cc1OC,.,i
Cc1ccc2cc(C)c3nnc(SCc4ccc(C(=O)O)cc4)n3c2c1C,2,i
O=C(Nc1ccc([N+](=O)[O-])cn1)c1cc(-c2cccc(Cl)c2)nc2ccccc12,-5.6,-5.6*
COc1cc2[nH]c(=O)n(CCCCCC(=O)N3CCN(c4ccccc4)CC3)c(=O)c2cc1OC,-8.3,-8.3*
SMILES,KCNQ2 pot,KCNQ2 block
O=C(OCC(=O)N1CCCC1)c1cc(Cl)ccc1Cl,0.94,i
CCOc1cc(NC(=S)NCC2CCCO2)c(OCC)cc1NC(=O)CC(C)C (configuration not stated),.,i
Cc1c(C)n(C)c2ccc(C(=O)N3CCN(c4ccccc4)CC3)cc12,.,i
COc1ccc(NC(=O)c2cn(-c3ccccc3)nc2-c2cc3ccccc3o2)cc1,-6,-6*
CO/C=C\C=C/c1nnn(-c2ccc(Cl)cc2)n1,-6.9,-6.9*
O=C(CN1CCCCCC1)Nc1ccccc1OC(F)F,0.61,i
CCCN1C(=O)c2ccccc2NC1c1ccc(Cl)c(Cl)c1 (configuration not stated),.,i
Cc1[nH]c(=O)[nH]c(=O)c1N1CCOCC1,.,i
O=C(CN1CCNC(=O)C1)NCCc1ccc(Cl)cc1Cl,0.26,i
CC(=O)c1cn(Cc2ccccc2)c(=O)n(Cc2ccc(F)cc2)c1=O,.,i
CC(C)C[C@H]1CN=C(Nc2ccccc2)N1CCCC1CCCCC1,-5.6,-5.6*
COc1cc(NC(=O)CN2C(=O)C(C)N(c3ccc(C)cc3)C2=O)cc(OC)c1 (configuration not stated),1.1,i
O=C(c1cc[n+]([O-])cc1)N1CCCC(N2CCN(c3cccc(C(F)(F)F)c3)CC2)C1 (configuration not stated),0.15,i
COc1cccc(N2CC(C(=O)Nc3c(C(N)=O)oc4ccccc34)CC2=O)c1 (configuration not stated),0.13,i
CC(C)(C)C(=O)N1CCN(c2ncnc3scc(-c4ccccc4)c23)CC1,.,i
Cc1cc(C(=S)N2CCOCC2)c(C)n1-c1ccc(F)cc1,.,i
CCCCc1ccc(NS(=O)(=O)c2cccs2)cc1,-5.9,-5.9*
Clc1ccc(COn2c(-c3ccc(Cl)cc3)nc3ccccc32)cc1,.,i
Cc1ccc(S(=O)(=O)NCC(=O)N(c2ccccc2)C(C(=O)NCc2ccccc2)c2ccco2)cc1 (configuration not stated),-6.9,-6.9*
c1ccc(COc2ccccc2CNc2nn[nH]n2)cc1,1.1,i
O=C(NCc1cccs1)c1cc(-c2ccncc2)nc2ccc(Br)cc12,.,i
CCOC(=O)c1cnc2ccccc2c1Nc1cccc(C(=O)O)c1,2,i
OC1(c2ccc(Br)cc2)CN(c2ccccc2)C2=[N+]1CCS2 (configuration not stated),-6,-6*
O=C(OCC#CCSc1nnc(-c2cccc3ccccc23)o1)c1cccs1,-5.8,-5.8*
CCOP(=O)(c1ccccc1)c1nc(-c2ccccc2Cl)oc1N1CCCCC1 (configuration not stated),-5.6,-5.6*
SMILES,KCNQ2 pot,KCNQ2 block
O=C(CSCc1ccccc1)N1CCN(c2ccccc2)CC1,.,i
Cc1ccc(Cl)cc1N1CCN(C(=S)NCCc2ccccc2)CC1,-5.8,-5.8*
O=C(N1CCN(c2ccccn2)CC1)N1c2ccccc2Sc2ccccc21,.,i
CSc1ccccc1NC(=O)CN(c1cc(C)cc(C)c1)S(C)(=O)=O,.,i
COc1ccc(Br)cc1CNC(=O)c1ccc2c(c1)N(C)CCS2,-6.4,-6.4*
O=C(C(Cc1ccccc1)n1cccc1)N1CCN(c2cccc(Cl)c2)CC1 (configuration not stated),-5.8,-5.8*
CCOc1cc(NC(=O)C(C)C)c(OCC)cc1NC(=O)Nc1ccccc1,.,i
CC(=O)Nc1cccc(NC(=O)C(=O)NCC(c2ccco2)N2CCc3ccccc3C2)c1 (configuration not stated),1.8,i
O=C(NC1CCCC1)c1cc(COc2ccc3ncccc3c2)on1,3,i
CC(Oc1ccc(Cl)cc1Cl)C(=O)NC(=S)N1CCc2ccccc21 (configuration not stated),9.3*,i
COc1ccccc1C(=O)NCCSCc1ccccc1Cl,-6.4,-6.4*
CC(/C=C1\SC(=S)N(NC(=O)c2ccncc2)C1=O)=C\c1ccccc1,3.2,i
Cc1ccccc1Nc1nc(N)nc(COC(=O)CC2CC3CCC2C3)n1 (configuration not stated),20*,i
Cc1nnsc1S(=O)c1ccc(F)cc1 (configuration not stated),0.41,i
O=C(Nc1ncccn1)c1cc(-c2cccc(Br)c2)nc2ccccc12,.,i
